Screening results deposited in PubChem BioAssay by National Center for Advancing Translational Sciences (NCATS).
Pf growth 48h = P. falciparum growth inhibition at 48 hours (one generation); 310,000 tested, 5.9% active; Potency, µM (series often up to 28.7 µM), without a hit: top-dose activity change, negative = inhibition, hits mostly inhibitors; AID 504832; P. falciparum luciferase growth in erythrocytes, 48 h
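Cell-based growth assay: transgenic P. falciparum expressing firefly luciferase, cultured in red cells within RPMI 1640 containing 0.5% w/v Albumax, 24 mM bicarbonate and gentamycin. A drop in luciferase activity indicates inhibition.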
AmpC detergent = blocks E. coli AmpC beta-lactamase in detergent assay; Potency, µM (highest dose often 114 µM), inactives show at the highest dose activity change, negative = inhibition, hits mostly inhibitors; AmpC hydrolysis of nitrocefin, absorbance 480 nm, 0.01% Triton; 370,000 tested, 0.041% active;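 note: 0% = no-compound wells and -100% = no-enzyme wells; nearly all actives have a fitted effect of over 25% in size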
Target sequence (P00811 whole entry, looked up): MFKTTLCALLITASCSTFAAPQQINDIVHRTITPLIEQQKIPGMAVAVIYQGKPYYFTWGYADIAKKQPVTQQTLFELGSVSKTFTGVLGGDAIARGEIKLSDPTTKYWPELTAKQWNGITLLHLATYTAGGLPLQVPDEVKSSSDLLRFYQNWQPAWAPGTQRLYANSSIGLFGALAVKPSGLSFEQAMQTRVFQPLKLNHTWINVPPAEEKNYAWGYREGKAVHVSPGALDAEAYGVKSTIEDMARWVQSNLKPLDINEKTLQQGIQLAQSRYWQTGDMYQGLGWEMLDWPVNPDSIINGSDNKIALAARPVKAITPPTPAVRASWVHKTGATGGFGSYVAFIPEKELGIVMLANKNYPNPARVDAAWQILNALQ
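AmpC (5.3 nM in the dispensed reagent) in 20 mM phosphate pH 7.0 with 0.01% (detergent screen) or 0.0001% Triton X-100 was preincubated with compounds for 15 min at room temperature. Nitrocefin was then added from an 800 uM solution, and hydrolysis was followed at 480 nm.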
AMA1-RON2 inh = inhibitors of Plasmodium falciparum AMA1-RON2 interaction. AlphaScreen AMA1-biotinylated RON2 peptide binding. Potency, µM (titrated, usually from 58.2 µM), for the others: top-dose activity change, negative = inhibition, usual class: inhibitors. 360,000 tested, 0.2% active. AID 720542;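 note: 0% = vehicle wells and -100% = peptide control; nearly all actives have a fitted effect of over 45% in size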
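AMA1 (3D7) with his tag at 25 nM final met compounds first, then biotinylated RON2 peptide at 25 nM; detection used donor plus acceptor beads, 10 µg/mL apiece, read by AlphaScreen after 30 min at room temperature.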
Pf growth 96h = P. falciparum growth inhibition at 96 hour, primary screen for plastid delayed-death inhibitors | Potency, µM (titrated, usually from 28.7 µM), for inactives: at the top dose activity change, negative = inhibition, hits mostly inhibitors | 320,000 tested, 6.9% active | AID 504834 | P. falciparum luciferase reporter growth, 96 h
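P. falciparum expressing integrated firefly luciferase, in erythrocytes at 2% hematocrit, 0.05% parasitemia, incubated with compounds 96 h at 37 C, 5% CO2. Growth inhibition read as loss of luminescence; two-generation exposure targets delayed-death apicoplast inhibitors.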
HCV inhibitor = inhibitors of hepatitis C virus infection | Huh7.5.1 HCVcc-Cre infection, luciferase reporter, 44 h | Potency, µM (highest dose often 41.8 µM), for the others: top-dose activity change, negative = inhibition, usual class: inhibitors | 340,000 tested, 3.4% active | AID 651820
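Infectious HCV cell culture screen: compound-treated cells (1,000/well, pre-plated 4 h) are infected with HCVcc-Cre at roughly 0.5 moi and grown 44 h. Infection is quantified by luciferase signal after 15 min substrate incubation at room temperature.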
AmpC no deterg = blocks E. coli AmpC beta-lactamase in detergent-free assay | P00811 | 330,000 tested, 0.52% active | Potency, µM (top dose mostly 57.1 µM), inactives show at the highest dose activity change, negative = inhibition, hits mostly inhibitors | AID 485341 | AmpC nitrocefin hydrolysis, absorbance 480 nm, 0.0001% Triton;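 note: plate controls were no compound for no effect and no enzyme for full effect; nearly all actives have a fitted effect of over 20% in size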
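AmpC (5.3 nM in the dispensed reagent) in 20 mM phosphate pH 7.0 with 0.01% (detergent screen) or 0.0001% Triton X-100 was preincubated with compounds for 15 min at room temperature. Nitrocefin was then added from an 800 uM solution, and hydrolysis was followed at 480 nm.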
* = called active by the depositor; ? = inconclusive; . = not tested or not shown; ! = a repeat was not active; [ ] = dose if it differs, or a comment. A selection: hits, their analogues and other compounds. The true share with any hit is near 11%. Calls come from the whole dose curve; as a rule, active = well fitted curve in the direction sought with a large enough effect; inconclusive = small, poorly fitted or top-dose-only effect, or another doubt; inactive = no such curve, though single readings can be large; an effect the other way counts as inactive or inconclusive. Unless noted, % is set by controls: 0 for no effect and ±100 for the full control effect; potency is the fitted concentration of half-maximal effect.

SMILES | Pf growth 48h | AmpC detergent | AMA1-RON2 inh | Pf growth 96h | HCV inhibitor | AmpC no deterg
CC1(C)S[C@@H]2[C@H](NC(=O)[C@@H](NC(=O)N3CCNC3=O)c3ccccc3)C(=O)N2[C@H]1C(=O)O | 0%[12.8 µM] | . | . | -8%[12.8 µM] | . | .
COc1ccc(/C=C2\C(=O)NCC(=O)N2Cc2ccccc2)cc1 | -20% | -3% | -9% | 3% | ? | -12%
Cc1cc(NC(=O)CCC(=O)N(CC(=O)NC2CCCC2)Cc2ccco2)no1 | -15% | -1% | -11% | . | -2% | -4%
COc1ccc(CCNC(=O)c2cnc3sc(N4CCCC4)nn3c2=O)cc1OC | . | 1% | . | . | . | .
Cc1cc(C)cc(NC(=O)Cc2csc(COc3cccc(C)c3)n2)c1 | . | 11% | . | . | . | .
COC(=O)[C@@]1(Cc2ccc(F)cc2)[C@@H]2[C@@H](CC(=O)[C@H]2CC(=O)C(=O)N(C)C)CN1C(=O)c1ccccc1 | -23% | ? | 17% | 9.3µM* | 0%[8.37 µM] | 266%
Nc1ccc(C(=O)OCc2ccncc2)cc1[N+](=O)[O-] | 13% | ? | 1% | 27% | 9% | -12%[11.4 µM]
Cc1ccc(Cl)c(NC(=O)CCl)c1Cl | ? | -9% | 8% | 12µM* | -20% | -14%
O=C(C1=C[C@H](c2ccc3c(c2)OCO3)C[C@H](OCc2ccc(CO)cc2)O1)N1CCOCC1 | 11% | -6% | 6% | 47% | 13% | 59%
CCN(CC)c1ccc(NC(=O)C2CCCN(S(=O)(=O)c3cccnc3)C2)c(C)c1 (centres undefined) | . | -2% | -19% | 9.3µM* | ? | 50%
O=C1CSC2(C(=O)N(Cc3ccccc3)c3ccccc32)N1c1ccc(Cl)cc1 (centres undefined) | . | 6% | . | . | . | .
CNC(=S)/N=C/NOCc1ccc(Cl)cc1Cl | ? | -12% | 11% | 15µM* | ? | -34%
CCc1ccccc1NC(=O)C(=O)NCCc1sc(-c2cccc(F)c2)nc1C | . | 0% | . | . | . | .
O=S(=O)(c1ccc(Cl)cc1)c1nc(-c2cccc(Br)c2)oc1NCc1ccccc1 | . | 13% | . | . | . | .
COc1ccc(Cn2c(SCC(=O)NCc3ccco3)nc3ccsc3c2=O)cc1 | 13µM* | -1% | 0% | 0% | 2.5µM* | -50%
Cn1c(SCC(=O)c2ccc(F)cc2)nnc1-c1ccccc1Br | . | -2% | . | . | . | .
COc1ccc(C(=O)O/N=C(\N)Cc2ccc(Cl)c(Cl)c2)cc1OC | 4.1µM* | -10% | -4% | 17% | 22µM* | -4%
COc1ccc2nc(NCc3ccccc3)[nH]c2c1 | ? | 9% | 1% | . | ? | -31%
COc1cccc(C(=O)Nc2ccccc2N2CCN(C(=O)c3ccccc3)CC2)c1 | . | . | -7% | . | ? | 35%
CCCN1C(=O)/C(=C/c2ccco2)SC1=Nc1ccc(OC)cc1 | 10µM* | -4% | -26% | ? | ? | -39%
COc1ccc(C(=O)N/N=C/c2cc(Br)ccc2O)cc1OC | ? | -6% | 97% | ? | 11µM* | -3%
OCCC1CN(Cc2cnc(-c3ccc(Cl)cc3)nc2)CCN1C1CCCCC1 (centres undefined) | 10µM* | 1% | -2% | 8% | 13µM* | 83%
CC(=O)Nc1ccc2c(c1)n(C)c(=O)n2C | 9% | 1% | -4% | . | 20% | -20%
CCCCN(C)c1ncnc2c1cnn2-c1cccc(Cl)c1 | . | 4% | . | . | . | .
CCOc1cc(C(=O)NC)cc(Br)c1OC | 11% | 3% | -4% | -25% | -8% | -2%
SMILES | Pf growth 48h | AmpC detergent | AMA1-RON2 inh | Pf growth 96h | HCV inhibitor | AmpC no deterg
Cc1nc2sc3c(c2c(=O)o1)CC(C)(C)OC3 | -3% | 3% | -9% | 15µM* | 0% | -11%
CCn1c(=O)cc(SCC(=O)NCc2ccc(C)o2)c2ccccc21 | . | -6% | 2% | 12µM* | -19% | 1%
Brc1ccc(/C=N/Nc2nncc(-c3ccccc3)n2)o1 | -18% | 8% | . | ? | . | -8%
CC(C)CCn1nnnc1C(C(C)C)N1CCC(C(N)=O)CC1 (centres undefined) | 7% | 10% | 25% | 5% | ? | 1%
CCCCNC(=O)C(CC)(ONc1ccccc1C(F)(F)F)c1ccccc1 (centres undefined) | 13µM* | 4% | ? | ? | -10% | -29%
CCN(CC)c1ccc(NC(=O)c2cnn3c(C(F)F)cc(-c4ccccc4)nc23)cc1 | . | 23% | . | . | . | .
O=C(CN1CCCC1)Nc1ccc(-c2nc3cc(NC(=O)CN4CCCC4)ccc3o2)cc1 | 2.3µM* | -5% | -7% | ? | ? | 4%
CCNc1ccc(C(=O)OCC)cc1NC(=O)c1cccc(N(C)C)c1 | ? | ? | 4% | -27% | ? | -23%
COc1ccc(-n2nc(C(=O)N3CCCC(C)C3)c3c4ccccc4n(C)c3c2=O)cc1 (centres undefined) | . | -3% | . | . | . | .
Cc1onc(-c2c(Cl)cccc2Cl)c1C(=O)N[C@@H]1C(=O)N2[C@@H]1SC(C)(C)[C@@H]2C(=O)O | ? | 0.045µM* | 11% | -13% | 0.5µM*! | 0.1µM*!
CCSc1nnc(-c2cccnc2)n1-c1ccc(C)c(Cl)c1 | . | -8% | 1% | 4.7µM* | 11% | 53%
Cc1cc(C)cc(OC(C)C(=O)Nc2ccc(S(=O)(=O)Nc3cc(C)nc(C)n3)cc2)c1 (centres undefined) | 1% | 2% | -3% | 13µM* | -15% | 13%
C=CCn1c(SCc2cc(=O)n3cc(C)ccc3n2)nnc1-c1ccc(F)cc1 | -27% | 0% | -5% | 5.2µM* | 2% | 3%
COc1cccc(NC(=O)c2nn(C)c(C(=O)Nc3cccc(OC)c3)c2[N+](=O)[O-])c1 | 33% | -7% | 0% | 6.6µM* | ? | -40%
Cc1ccc(C(C)C)c2c1C(c1ccc3c(c1)OCO3)CC(=O)O2 (centres undefined) | . | . | -6% | . | 13µM* | -26%
Cc1cccc(CNC(=O)c2ccc3oc(=O)n(Cc4ccccc4)c3c2)c1 | . | 12% | . | . | . | .
CCN(CC)CCC(c1ccc2c(c1)OCO2)c1c(O)cc(OC)cc1OC (centres undefined) | 1.5µM* | 0% | -14% | 2.9µM* | -15% | -4%
CN(C)CCN1C(=O)c2oc3ccc(Cl)cc3c(=O)c2C1c1cccc(Br)c1 (centres undefined) | 1.9µM* | ? | 9% | 426% | 1% | 33%
Cc1ccc(Cn2c(Sc3ncccn3)nc3c2c(=O)[nH]c(=O)n3C)cc1 | -9% | -1% | -7% | -8%[5.75 µM] | 10% | -7%
Cc1ccccc1NC(=O)CSc1nnc(Cc2ccccc2)o1 | -20% | ? | -6% | -14% | 17% | -22%
